# Bioassay records (PubChem BioAssay)
# A selection: hits, their analogues and other compounds. The true share with any hit is near 3.1%.
# Calb FLC: C. albicans growth modulation with fluconazole. C. albicans CaCi-2 (fluconazole-resistant clinical isolate) + fluconazole, Alamar Blue growth, 48 h. growth inhibition, % (test concentration not listed). 300,000 compounds, 0.57% hits;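 active = growth inhibition above about 58% in most replicates, limit read from the data, passing the limit was not always enough; inconclusive = exactly half the replicates above a set limit; inactive = most replicates below a set limit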;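 also: all wells also contain fluconazole at 8 µg/ml as a sub-toxic cotreatment; 0% = median of DMSO wells and 100% = median of geldanamycin control wells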
# FAS TE block: FAS thioesterase (human) inhibition | P49327 | AID 602261 | inhibition, % at 15 µM | recombinant FAS-TE, OMFH fluorogenic substrate, fluorescence endpoint | 360,000 compounds, 0.67% hits;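 active = compounds whose normalised, plate-corrected inhibition of enzyme fluorescence in the single-dose primary screen is 50% or more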;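 also: 0% = DMSO with enzyme and 100% = substrate without enzyme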
# Mot1-301 SUMO: SUMOylation pathway inhibition by Mot1-301 growth rescue; S. cerevisiae Mot1-301 growth rescue, ATP luminescence, 38.5C; percent above DMSO median, 100 means doubled; growth rescue, % at 18.8 µM; 320,000 compounds, 1% hits; AID 2716;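 active = every valid replicate shows activation above 250% relative to neutral control wells; inactive = the rest, any valid replicate at or below 250%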;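 also: OY570 slx delta 5 strain wells were the positive control but not used for scaling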
# ATG4B inh: inhibitors of human ATG4B cysteine protease. Q9Y4P1. ATG4B cleavage of LC3-PLA2, NBD-HPC fluorescence, 1 h. inhibition, % at 8.33 µM. 340,000 compounds, 0.51% hits. AID 504462; in the data active = inhibition above about 40%
# Target sequence (Q9Y4P1 whole entry, looked up): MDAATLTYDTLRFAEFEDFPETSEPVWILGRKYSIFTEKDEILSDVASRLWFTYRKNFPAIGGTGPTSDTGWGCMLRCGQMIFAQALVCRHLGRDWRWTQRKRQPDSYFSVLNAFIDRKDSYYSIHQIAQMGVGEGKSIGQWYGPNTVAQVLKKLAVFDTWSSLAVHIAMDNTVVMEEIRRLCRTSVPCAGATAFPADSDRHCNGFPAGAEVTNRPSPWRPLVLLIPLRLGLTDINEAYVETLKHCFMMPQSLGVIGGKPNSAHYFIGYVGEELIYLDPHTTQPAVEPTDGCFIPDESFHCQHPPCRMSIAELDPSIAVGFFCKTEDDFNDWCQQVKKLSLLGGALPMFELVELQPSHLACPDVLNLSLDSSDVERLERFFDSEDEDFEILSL
# NadD inh: blocks S. aureus nicotinate mononucleotide adenylyltransferase; purified NadD enzyme, colorimetric absorbance read-out; inhibition, % at 20 µM; 360,000 compounds, 0.78% hits; in the data active = inhibition above about 26%
# ATG4B conf: ATG4B (human) inhibition, single-dose confirmed. 320 compounds, 92% hits. ATG4B protease fluorescent substrate cleavage assay. shares compounds with ATG4B inh. inhibition, % at 8.33 µM; in the data active = inhibition above about 39%
# PLA2 ctr: inhibits human PLA2, flagging false ATG4B inhibitors | shares compounds with ATG4B inh | purified PLA2, NBD-C6-HPC fluorescence, 45 min | inhibition, % at 8.33 µM | 1,600 compounds, 66% hits | AID 588402; in the data active = inhibition above about 50%
# Target sequence (P04054 whole entry, looked up): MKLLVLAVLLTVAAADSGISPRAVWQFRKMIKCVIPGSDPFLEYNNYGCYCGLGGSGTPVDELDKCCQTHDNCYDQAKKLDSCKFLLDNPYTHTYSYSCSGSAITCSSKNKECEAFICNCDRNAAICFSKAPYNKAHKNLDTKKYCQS
# * hit, by the source's call; u = inconclusive; x = no result shown.
SMILES,Calb FLC,FAS TE block,Mot1-301 SUMO,ATG4B inh,NadD inh,PLA2 ctr,others
OCCCn1c(C(CO)Nc2nc(-c3ccc(Cl)cc3)cs2)nc2ccccc21 (stereo not given),-14,-2,27,-14,9,x,
CCOCCCNC(=O)CN1C(=O)NC(Cc2c[nH]c3ccccc23)C1=O (stereo not given),9,-7,16,-3,-6,x,
S=C(NCc1ccccc1)Nc1cccc(Cl)c1,-2,12,-7,50*,-2,43,ATG4B conf=59*
Cc1cc(C)cc(N2C(=O)CN(Cc3ccccc3)C2=S)c1,-3,-2,20,70*,-8,75*,
O=C(OCc1ccc([N+](=O)[O-])cc1)c1cnc(Cl)c(Cl)c1,-13,44,5,-9,-11,x,
Cc1nc2ccc([N+](=O)[O-])cc2c(=O)n1Cc1cccc(Br)c1,16,46,6,2,5,x,
O=C(Oc1c(-c2ccccc2)c(=O)n2c3c(cccc13)CC2)c1ccccc1,21,20,-4,70*,-7,65*,
CCCCNc1nc(N)nc(-c2cc(Cl)ccc2O)n1,61,34,20,46*,2,50*,
CC(C)C(=O)N1CCC1(C)C(=O)Nc1ccc2[nH]ccc2c1 (stereo not given),x,-14,x,x,-5,x,
Cc1ccc(-c2nn(-c3ccccc3)cc2C(=O)Nc2cccc(S(=O)(=O)NC3=NCCC3)c2)cc1,x,9,x,x,-1,x,
CCn1c(NC(C)=O)nc2ccccc21,-5,-5,-3,-10,-1,x,
CN1CCN(CC2(O)CCN(S(=O)(=O)c3ccc(Cl)cc3)CC2)CC1,15,-8,6,1,-7,x,
COc1ccccc1C(CNC(=O)c1cccc(S(=O)(=O)NCc2ccccc2)c1)N(C)C (stereo not given),-6,-6,193,-9,-8,x,
O=C(NCc1cc([N+](=O)[O-])ccc1O)c1cccnc1Sc1ccc(Cl)cc1,u,6,-14,6,5,x,
CCOC(=O)c1c(C)[nH]c(C(=O)COC(=O)COc2ccccc2C=O)c1C,2,-2,-4,47*,0,45,ATG4B conf=56*
CCCCCCCC(=O)OCC(O)CO (stereo not given),x,-3,105,0,3,x,
CC(C)(C)c1ccc(C(=O)N2CCC2(C)C(=O)NCc2ccc3c(c2)OCO3)cc1 (stereo not given),x,6,x,x,-3,x,
C/C(CC(=O)Nc1cc(C)ccn1)=N\NC(=O)c1cccc(C)c1,-9,-6,-12,-6,1,x,
COc1ccccc1-n1cnc2c(c1=O)c1nc3ccccc3nc1n2-c1ccc(C)c(C)c1,-9,12,x,44*,2,4,
NC(=O)c1sc2nc3c(c(-c4ccc(Cl)cc4)c2c1N)CCCC3,u,20,32,49*,13,66*,
S=C(Nc1cccc(Cl)c1)Nc1ccccc1Oc1ccccc1,-29,24,-13,86*,-5,88*,
COc1cccc(NC(=O)NC2CCCc3ccccc32)c1 (stereo not given),-12,2,10,62*,-6,62*,
O=C(O)c1cc(-c2ccco2)nn1-c1ccc(Cl)cc1,-3,0,x,43*,7,17,
O=C(/C=C/c1ccc(S(=O)(=O)NCc2ccco2)cc1)NCc1cccc(Cl)c1,27,9,3,52*,-10,62*,
O=C(NCC1CCCO1)c1cc([N+](=O)[O-])ccc1N1CCC(Cc2ccccc2)CC1 (stereo not given),x,31,10,1,3,x,
SMILES,Calb FLC,FAS TE block,Mot1-301 SUMO,ATG4B inh,NadD inh,PLA2 ctr,others
CS(=O)(=O)N(CC(=O)Nc1ccccc1C(=O)N1CCCC1)c1ccccc1Br,15,-5,3,-6,1,x,
O=C(O)c1cccc(CSc2nc(-c3ccc(Cl)cc3)cc(C(F)(F)F)n2)c1,-4,-18,-7,52*,15,45,ATG4B conf=62*
Cc1ccc(C(=O)NC(=S)Nc2ccccc2C(F)(F)F)cc1C,5,23,-4,45*,-8,47,ATG4B conf=62*
CCOC1=C2CN(S(=O)(=O)c3ccc(C)cc3)[C@H](c3ccc(CC)cc3)C[C@@H]2N(S(=O)(=O)c2ccc(C)cc2)[C@H](c2ccccc2)C1,x,18,x,x,5,x,
CCc1ccc(N2C(=O)CN(Cc3cccs3)C2=S)cc1,8,6,34,65*,-6,81*,
COC(=O)c1cc(NC(=O)c2ccccc2)c(=O)oc1C,2,-3,-7,1,0,x,
COc1ccc(N(CC(=O)Nc2ccccc2C(=O)O)S(=O)(=O)c2ccc(C)c([N+](=O)[O-])c2)cc1,8,8,205,59*,9,62*,
COc1ccc(CN2CCC(n3nccc3NC(=O)CCOc3ccccc3)CC2)cc1C,13,-3,4,-4,-12,x,
Cc1ccccc1-n1c(SCC(=O)N/N=C/c2sccc2C)nc2ccccc2c1=O,-1,-11,-14,5,-4,x,
CN(CC(=O)Nc1ccc(Cl)c(Cl)c1)C1CCCCC1,0,31,49,11,-4,x,
Cc1cc(N/N=C/c2cccc(Cl)c2)nc(NCc2ccccc2)n1,-5,8,21,76*,4,84*,
O=S(=O)(c1ccc(Br)s1)N1CCc2ccccc2C1,10,24,34,57*,-2,27,
CN(c1ccccc1)c1ccc(/C=C(\CCC(=O)O)c2nc3ccccc3s2)cc1[N+](=O)[O-],47,11,-6,46*,20,41,ATG4B conf=70*
Cc1cc(C)c(-c2c(N)cc(Br)cc2Br)c(N)c1,x,19,x,57*,-2,65*,
C=C(C)Cn1c(SCC(=O)N/N=C/c2c(O)ccc3ccccc23)nc2ccccc2c1=O,2,36,-11,41*,35*,-2,ATG4B conf=56*
O=C(/C=C/c1ccc(OCCCF)cc1)NCc1cccc(Cl)c1,-17,15,1,45*,1,49,
Cc1ccc(-c2cc(C(=O)Nc3cc(C)ccc3O)no2)cc1,-7,0,-2,0,-5,x,
CCOC(=O)N1CCN(C(=O)C[C@@H]2C[C@@]3(C(=O)OCC)CCC=C3N(Cc3ccc4c(c3)OCO4)C2=O)CC1,x,-8,x,x,3,x,
COCc1nnc(NS(=O)(=O)c2ccc(OC)cc2)s1,x,-7,x,-1,1,x,
